{"source": "PubChem BioAssay AID2501", "about": "(Southern Research Specialized Biocontainment Screening …, 2010)", "note": "Hit rate of the full screen: of about 2,200 compounds, about 1,200 (55%) were called active. No cut-off is given here; in the data, nearly all actives have IC50 up to about 92 µM. The set was probably picked from earlier hits. This is one part of the list."}
{"assay": "counter assay for TAg ATPase ADP read-out – biochemical, ADP-Hunter, fluorescence, counter-screen (AID 2501);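 note: purified T antigen ATPase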", "details": "series mostly up to 100 µM"}
{"smiles": "CCC[n+]1c2ccccc2cc2ccccc21", "IC50": "inactive"}
{"smiles": "CC(C)=CCc1c(O)c(CC=C(C)C)c2c(c1O)-c1cc(O)c(O)cc1CC2", "IC50": "inactive"}
{"smiles": "O=C(O)c1ccc(COc2ccccc2C=C2C(=O)c3ccccc3C2=O)cc1", "IC50": "inactive"}
{"smiles": "COc1cc2c(cc1NC(=S)Nc1ccccc1C)oc1ccccc12", "IC50": "23.6 µM (active)"}
{"smiles": "Cc1ccc(/C(O)=C2/C(=O)C(=O)OC2c2ccc(Cl)cc2)cc1", "note": "(centres undefined)", "IC50": "inactive"}
{"smiles": "O=C1CSC(=Nc2ccc(O)cc2)N1c1ccc(O)cc1", "IC50": "3.6 µM (active)"}
{"smiles": "Oc1ccc(-c2[nH]ncc2-c2cccc3cccnc23)c(O)c1", "IC50": "18.1 µM (active)"}
{"smiles": "Cc1nc2ccccc2c(=O)n1/N=C/c1cn(-c2ccccc2)nc1-c1cccs1", "IC50": "inactive"}
{"smiles": "CC(c1ccncn1)N(C)Cc1nc(Cc2ccccc2F)no1", "note": "(centres undefined)", "IC50": "inactive"}
{"smiles": "N#CC(C#N)=C(N)/C(C#N)=C/c1cc(O)c(O)c(O)c1", "IC50": "13.6 µM (active)"}
{"smiles": "Clc1cc(NCc2cccs2)ccc1N1CCOCC1", "IC50": "31.5 µM (active)"}
{"smiles": "CC(=O)c1ccc2c3c(cccc13)C(=O)N(c1c(C)nn(C)c1C)C2=O", "IC50": "inactive"}
{"smiles": "CN(C)c1ccc(NC(=S)NCC2CCCO2)cc1", "note": "(centres undefined)", "IC50": "7.16 µM (active)"}
{"smiles": "O=C1c2ccccc2C(=O)N1CCc1c[nH]c2ccc(O)cc12", "IC50": "7.26 µM (active)"}
{"smiles": "O=C1C2C3C=CC(CC3)C2C(=O)N1/N=C/c1ccc(O)c(O)c1", "note": "(centres undefined)", "IC50": "5.65 µM (active)"}
{"smiles": "CCCCOC1(c2ccccc2)NC(=S)NN=C1c1ccccc1", "note": "(centres undefined)", "IC50": "4.2 µM (active)"}
{"smiles": "O=C(N/N=C/c1ccc(O)cc1)c1csc2ccccc12", "IC50": "4.27 µM (active)"}
{"smiles": "O=C(NC(=S)Nc1ccc(O)cc1)c1cncc(Br)c1", "IC50": "3.94 µM (active)"}
{"smiles": "COc1ccccc1C1/C(=C(/O)c2ccc(C)cc2)C(=O)C(=O)N1CC(C)O", "note": "(centres undefined)", "IC50": "inactive"}
{"smiles": "CC(C)C1N=C2c3ccccc3N=C(SCC(=O)c3ccc(O)c(O)c3)N2C1=O", "note": "(centres undefined)", "IC50": "4.05 µM (active)"}
{"smiles": "Cc1cccc(C(=O)NCC(=O)OCC(=O)c2ccc(Cl)s2)c1", "IC50": "inactive"}
{"smiles": "COc1ccc(NC2CCCN(C(=O)c3c(C)noc3C)C2)cc1", "note": "(centres undefined)", "IC50": "6.38 µM (active)"}
{"smiles": "COc1ccc(N2C(=S)NC3c4cc(Cl)ccc4OC2(C)C3C(=O)N(C)C)cc1", "note": "(centres undefined)", "IC50": "inactive"}
{"smiles": "CCOc1cc(/C=C2\\C(=N)N3N=CSC3=NC2=O)ccc1OS(=O)(=O)c1ccccc1", "IC50": "inactive"}
{"smiles": "Cn1c(SCC(=O)c2cc(Cl)c(Cl)s2)nnc1-c1ccco1", "IC50": "inactive"}
{"smiles": "CCOc1ccc(OC(=O)c2cccc(S(=O)(=O)N3CCN(C)CC3)c2)cc1", "IC50": "41.5 µM (active)"}
{"smiles": "NS(=O)(=O)c1ccc(NC(=O)COC(=O)c2ccc(Cl)nc2)cc1", "IC50": "inactive"}
{"smiles": "COc1ccc(CC(=O)n2[nH]c(=O)ccc2=O)cc1OC", "IC50": "inactive"}
{"smiles": "Oc1ccc(/C=N/Nc2ccc(C(F)(F)F)cn2)cc1O", "IC50": "5.59 µM (active)"}
